Assay results from PubChem BioAssay (NCI).
Compounds without any hit were thinned out: in the full panel of roughly 83,000, 20% have a hit.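 Activity criterion: percent growth below 10, measured after cells in 96-well plates were exposed to a single compound concentration for 48 hours.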 A number with no mark means an inactive call. Calls of active or inactive are those of the source.

Legend:
Experiment in all cases: NCI-60 one-dose screen, 48 h (100 = growth as untreated, 0 = no growth, -100 = all killed)
Conditions in all cases: 10 µM unless noted
T-47D breast = system: T-47D breast
BT-549 breast = system: BT-549 breast
MDA-MB-435 melanoma = system: MDA-MB-435 melanoma
SW-620 colon = system: SW-620 colon
MCF7 breast = system: MCF7 breast
HCT-116 colon = system: HCT-116 colon
HCC-2998 colon = system: HCC-2998 colon
KM12 colon = system: KM12 colon

## NC(=N\N=C/c1cccc([N+](=O)[O-])c1)/C(N)=N\N=C/c1cccc([N+](=O)[O-])c1
T-47D breast
  growth: 4.8% (active)
BT-549 breast
  growth: -14.9% (active)
MDA-MB-435 melanoma
  growth: 73.2%
SW-620 colon
  growth: 38.9%
MCF7 breast
  growth: 12.9%
HCT-116 colon
  growth: 37.4%
HCC-2998 colon
  growth: 102%
KM12 colon
  growth: 54.2%

## Cn1cc(-c2csc(-c3cccc(F)c3)n2)c2cccnc21
T-47D breast
  growth: -47.9% [100 µM] (active)
BT-549 breast
  growth: -36.9% [100 µM] (active)
MDA-MB-435 melanoma
  growth: -53.6% [100 µM] (active)
SW-620 colon
  growth: -49.8% [100 µM] (active)
MCF7 breast
  growth: -62% [100 µM] (active)
HCT-116 colon
  growth: -79.7% [100 µM] (active)
HCC-2998 colon
  growth: -84.6% [100 µM] (active)
KM12 colon
  growth: -70% [100 µM] (active)

## N=C1C(c2nc(-c3ccc(Br)cc3)cs2)=C(O)CN1CC1CCCO1 (configuration not stated)
T-47D breast
  growth: 95.7%
BT-549 breast
  growth: 106%
MDA-MB-435 melanoma
  growth: 88.8%
SW-620 colon
  growth: 60%
MCF7 breast
  growth: 78.4%
HCT-116 colon
  growth: 25.7%
HCC-2998 colon
  growth: 95.1%
KM12 colon
  growth: 86.6%

## C=C(C)[C@@H]1CC=C2c3sc(-c4ccc(C)cc4)nc3C[C@@H](C)[C@]2(C)C1
T-47D breast
  growth: 95.4%
BT-549 breast
  growth: 109%
MDA-MB-435 melanoma
  growth: 101%
SW-620 colon
  growth: 103%
MCF7 breast
  growth: 96.9%
HCT-116 colon
  growth: 105%
HCC-2998 colon
  growth: 115%
KM12 colon
  growth: 101%

## COc1ccc(N=C(c2ccccc2)C2C(=O)c3ccccc3C2=O)cc1
T-47D breast
  growth: 78%
BT-549 breast
  growth: 74.3%
MDA-MB-435 melanoma
  growth: 58.6%
SW-620 colon
  growth: 71.4%
MCF7 breast
  growth: 84.6%
HCT-116 colon
  growth: 81.2%
HCC-2998 colon
  growth: 112%
KM12 colon
  growth: 100%

## Nc1n[nH]c(-c2cc(Cl)ccc2O)c1-c1ccccc1
T-47D breast
  growth: 85.3%
BT-549 breast
  growth: 112%
MDA-MB-435 melanoma
  growth: 93.6%
SW-620 colon
  growth: 102%
MCF7 breast
  growth: 92.7%
HCT-116 colon
  growth: 85.1%
HCC-2998 colon
  growth: 86.5%
KM12 colon
  growth: 64.2%

## N=c1sc(Cc2ccc(Cl)cc2)cn1CC(=O)c1ccc(F)cc1
T-47D breast
  growth: 64.6%
BT-549 breast
  growth: 94.9%
MDA-MB-435 melanoma
  growth: 37%
SW-620 colon
  growth: 53.5%
MCF7 breast
  growth: 55%
HCT-116 colon
  growth: 63.7%
HCC-2998 colon
  growth: 59%
KM12 colon
  growth: 39.9%

## Cc1cc(NCc2cc(Nc3ccnc4cc(Cl)ccc34)ccc2F)nc(N2CCCC2)n1
T-47D breast
  growth: -59.7% (active)
BT-549 breast
  growth: 58.1%
MDA-MB-435 melanoma
  growth: -94.7% (active)
SW-620 colon
  growth: -1.87% (active)
MCF7 breast
  growth: -14.1% (active)
HCT-116 colon
  growth: -53.5% (active)
HCC-2998 colon
  growth: -67.9% (active)
KM12 colon
  growth: 12%

## NC(=N\N=C/c1ccccc1[N+](=O)[O-])/C(N)=N\N=C/c1ccccc1[N+](=O)[O-]
T-47D breast
  growth: 104%
BT-549 breast
  growth: 116%
MDA-MB-435 melanoma
  growth: 101%
SW-620 colon
  growth: 105%
MCF7 breast
  growth: 105%
HCT-116 colon
  growth: 108%
HCC-2998 colon
  growth: 108%
KM12 colon
  growth: 104%

## O=C1/C(=C/c2ccc(Br)cc2)C=C(c2ccccc2)N1CCc1ccccc1
T-47D breast
  growth: 50.5%
BT-549 breast
  growth: 74.5%
MDA-MB-435 melanoma
  growth: 63.2%
SW-620 colon
  growth: 70.2%
MCF7 breast
  growth: 55.2%
HCT-116 colon
  growth: 22.7%
HCC-2998 colon
  growth: 70.1%
KM12 colon
  growth: 87.9%

## CNC(=O)c1cc(Oc2ccc3nc(Nc4ccc(Cl)c(C(F)(F)F)c4)ccc3c2)ccn1
T-47D breast
  growth: 43.5%
BT-549 breast
  growth: 83.1%
MDA-MB-435 melanoma
  growth: 52.3%
SW-620 colon
  growth: 104%
MCF7 breast
  growth: 42.7%
HCT-116 colon
  growth: 45.1%
HCC-2998 colon
  growth: 65.5%
KM12 colon
  growth: 52.7%

## CC/C=C\C[C@H](O)C/C=C1/C(=O)C=C[C@@H]1C/C=C\CCCC(=O)OC
T-47D breast
  growth: -0.483% (active)
BT-549 breast
  growth: -20.6% (active)
MDA-MB-435 melanoma
  growth: 4.45% (active)
SW-620 colon
  growth: -44.4% (active)
MCF7 breast
  growth: 4.43% (active)
HCT-116 colon
  growth: -56.5% (active)
HCC-2998 colon
  growth: -78.4% (active)
KM12 colon
  growth: -54.3% (active)

## O=C(c1ccc(Nc2nccc(NCCCCNc3ccnc4cc(Cl)ccc34)n2)cc1)N1CCCCC1
T-47D breast
  growth: -33.2% (active)
BT-549 breast
  growth: 97.6%
MDA-MB-435 melanoma
  growth: -67.6% (active)
SW-620 colon
  growth: 2.09% (active)
MCF7 breast
  growth: 4.09% (active)
HCT-116 colon
  growth: -18.6% (active)
HCC-2998 colon
  growth: -11.2% (active)
KM12 colon
  growth: 54.2%

## CC(C)CCC[C@@H](C)[C@H]1CC[C@H]2[C@@H](Nc3ccc(O)cc3)CCC[C@]12C
T-47D breast
  growth: -15.8% (active)
BT-549 breast
  growth: 113%
MDA-MB-435 melanoma
  growth: 100%
SW-620 colon
  growth: 114%
MCF7 breast
  growth: 56.1%
HCT-116 colon
  growth: 84.8%
HCC-2998 colon
  growth: 122%
KM12 colon
  growth: 87.9%

## COc1ccc(-c2nc(SCCC(C)C)nc(N/N=C\c3ccccc3O)c2C#N)cc1
T-47D breast
  growth: 83.9%
BT-549 breast
  growth: 100%
MDA-MB-435 melanoma
  growth: 87.8%
SW-620 colon
  growth: 72.1%
MCF7 breast
  growth: 79%
HCT-116 colon
  growth: 71%
HCC-2998 colon
  growth: 104%
KM12 colon
  growth: 91.4%

## COc1cccc(C(=O)NCCNc2cc(-c3cn(-c4ccccc4)nc3-c3cccc(OC)c3)ccn2)c1
T-47D breast
  growth: 22.1%
BT-549 breast
  growth: 40.8%
MDA-MB-435 melanoma
  growth: 64.3%
SW-620 colon
  growth: 71.1%
MCF7 breast
  growth: 56.7%
HCT-116 colon
  growth: 40.9%
HCC-2998 colon
  growth: 63.9%
KM12 colon
  growth: 41.5%

## N#Cc1c(N)nn(C(=O)c2ccc(NC(=O)c3ccccn3)cc2)c1-c1ccc(Cl)cc1
T-47D breast
  growth: -16.7% (active)
BT-549 breast
  growth: 15.5%
MDA-MB-435 melanoma
  growth: 33.9%
SW-620 colon
  growth: 13.9%
MCF7 breast
  growth: 36.4%
HCT-116 colon
  growth: 12.4%
HCC-2998 colon
  growth: 14.9%
KM12 colon
  growth: -26.3% (active)

## COc1ccc(-c2nc(SCCC(C)C)nc(N/N=C\c3cccc([N+](=O)[O-])c3)c2C#N)cc1
T-47D breast
  growth: 27.5%
BT-549 breast
  growth: 63.2%
MDA-MB-435 melanoma
  growth: 56.3%
SW-620 colon
  growth: 15.5%
MCF7 breast
  growth: 35.6%
HCT-116 colon
  growth: 23.5%
HCC-2998 colon
  growth: 52%
KM12 colon
  growth: 27.1%

## Cn1ccc2c(c1=O)C(=O)c1nccc3c1c-2nc1ccccc13
T-47D breast
  growth: 84.9%
BT-549 breast
  growth: 87.4%
MDA-MB-435 melanoma
  growth: 76.4%
SW-620 colon
  growth: -76.3% (active)
MCF7 breast
  growth: -59.1% (active)
HCT-116 colon
  growth: -94.3% (active)
HCC-2998 colon
  growth: -96.2% (active)
KM12 colon
  growth: -88.1% (active)

## COc1ccc2[nH]c(O)c(/C=c3/cc4c(c(-c5cc(OC)c(OC)c(OC)c5)n3)=Nc3ccccc3-4)c2c1
T-47D breast
  growth: 78.7%
BT-549 breast
  growth: 69.5%
MDA-MB-435 melanoma
  growth: 29.6%
SW-620 colon
  growth: 62.8%
MCF7 breast
  growth: 23.4%
HCT-116 colon
  growth: 36.8%
HCC-2998 colon
  growth: 77.1%
KM12 colon
  growth: 52.5%

## CN(C)CCNc1nc2ccccc2c2c1c1c(n2Cc2ccccc2)-c2ccccc2C1=O
T-47D breast
  growth: -41.2% (active)
BT-549 breast
  growth: -86.8% (active)
MDA-MB-435 melanoma
  growth: -65.1% (active)
SW-620 colon
  growth: -92.8% (active)
MCF7 breast
  growth: -93.2% (active)
HCT-116 colon
  growth: -78.2% (active)
HCC-2998 colon
  growth: -91.3% (active)
KM12 colon
  growth: -74.6% (active)

## COc1ccc(/C=c2\nc3n(-c4ccccc4)c4nc5c6c(sc5c(=N)n4n-3c2=O)CCCC6)cc1
T-47D breast
  growth: 71.9%
BT-549 breast
  growth: 94.2%
MDA-MB-435 melanoma
  growth: 89.5%
SW-620 colon
  growth: 104%
MCF7 breast
  growth: 71.9%
HCT-116 colon
  growth: 77%
HCC-2998 colon
  growth: 105%
KM12 colon
  growth: 92.5%

## O=C(NCCCNc1cc(-c2cn(-c3ccccc3)nc2-c2cccc(O)c2)ccn1)c1ccccc1
T-47D breast
  growth: -13.8% (active)
BT-549 breast
  growth: 10.3%
MDA-MB-435 melanoma
  growth: -10.5% (active)
SW-620 colon
  growth: -32.4% (active)
MCF7 breast
  growth: 23%
HCT-116 colon
  growth: 24.8%
HCC-2998 colon
  growth: -26.1% (active)
KM12 colon
  growth: 20.2%

## CC1CC2Oc3ccc(Cl)cc3C(=O)N2O1 (configuration not stated)
T-47D breast
  growth: 104%
BT-549 breast
  growth: 105%
MDA-MB-435 melanoma
  growth: 105%
SW-620 colon
  growth: 99.2%
MCF7 breast
  growth: 112%
HCT-116 colon
  growth: 107%
HCC-2998 colon
  growth: 97.5%
KM12 colon
  growth: 107%

## N#Cc1c(-c2ccccc2)cc(-c2ccc(Nc3nc(Nc4ccc(F)cc4)nc(Nc4ccc(F)cc4)n3)cc2)nc1N
T-47D breast
  growth: 77%
BT-549 breast
  growth: 101%
MDA-MB-435 melanoma
  growth: 105%
SW-620 colon
  growth: 93.9%
MCF7 breast
  growth: 84.3%
HCT-116 colon
  growth: 70.7%
HCC-2998 colon
  growth: 51.8%
KM12 colon
  growth: 95.3%

## O=C1CCc2c(sc3[nH]c(=S)n(-c4ccc(OC(F)(F)F)cc4)c(=O)c23)C1
T-47D breast
  growth: 20.3%
BT-549 breast
  growth: 38%
MDA-MB-435 melanoma
  growth: 55%
SW-620 colon
  growth: 19.9%
MCF7 breast
  growth: 44.5%
HCT-116 colon
  growth: 30.1%
HCC-2998 colon
  growth: 28.5%
KM12 colon
  growth: 10.8%

## N#CC1=C(NC=O)Oc2c(ccc3ccccc23)C1c1ccccc1 (configuration not stated)
T-47D breast
  growth: 25.2%
BT-549 breast
  growth: 25.9%
MDA-MB-435 melanoma
  growth: -33% (active)
SW-620 colon
  growth: 21.3%
MCF7 breast
  growth: 17.5%
HCT-116 colon
  growth: 21.1%
HCC-2998 colon
  growth: 63%
KM12 colon
  growth: 30.7%

## NS(=O)(=O)c1cnccc1Sc1ccncc1S(N)(=O)=O
T-47D breast
  growth: 57%
BT-549 breast
  growth: 96.4%
MDA-MB-435 melanoma
  growth: 106%
SW-620 colon
  growth: 113%
MCF7 breast
  growth: 88.9%
HCT-116 colon
  growth: 106%
HCC-2998 colon
  growth: 85.8%
KM12 colon
  growth: 108%

## N#Cc1c(-c2cccc(Cl)c2)cc(-c2cccc(F)c2)[nH]c1=O
T-47D breast
  growth: 84.5%
BT-549 breast
  growth: 86.4%
MDA-MB-435 melanoma
  growth: 90.4%
SW-620 colon
  growth: 97%
MCF7 breast
  growth: 89.2%
HCT-116 colon
  growth: 88.5%
HCC-2998 colon
  growth: 106%
KM12 colon
  growth: 87.9%
